Source: PubChem BioAssay
These entries were drawn from the full list.
aSyn UTR act – Activators via SNCA 5'UTR binding, MLPCN; 300,000 compounds, 7.1% hits; alpha-synuclein 5'UTR reporter, activators screen; activity score, % (tested at 7.5 µM), hits read low; AID 1814; in the data active means activity score below about -60%
Numbers without * were called inactive.

SMILES	aSyn UTR act
COc1cccc(/C=C/C(=O)c2ccc[nH]2)c1	-305*
Nc1ccc(N=Nc2ccccc2O)c(N)c1	-136*
COc1ccc(NC(=O)c2ccc3ccccc3c2OC)cc1	-215*
COc1ccc2c(c1)C(=NN)c1cc(OC)ccc1-2	-65*
CCOc1c2ccc(C(=O)NCCc3cccs3)cc2nn1CC	-130*
Cc1ccc(OCCn2nnc3ccccc32)cc1C	-200*
O=C(/C(C=Nc1cccc(C(F)(F)F)c1)=C(/O)c1ccco1)C(F)(F)F	-194*
Cc1ccc(-n2nc3ccc(NC(=O)c4ccco4)cc3n2)cc1	-83*
O=c1cc(-c2ccccc2)nc2cc(-c3ccc(Br)cc3)[nH]n12	-94*
N#CCC(=O)N/N=C\c1ccccc1OC/C=C/c1ccccc1	-166*
Cc1nc2c(ccc3c2ccc2nc(C)sc23)s1	-113*
Cc1ccc(NC(=O)CSc2nnc(-c3cccs3)o2)cc1S(=O)(=O)N(C)C	-164*
Oc1ccc(/C=N/Nc2nccnc2Cl)c(O)c1	88
COc1ccc(CCNc2nnc(Sc3nnnn3-c3ccccc3)s2)cc1OC	120
Cc1ccc(-n2ncc3c(N4CCCC(C)C4)ncnc32)c(C)c1 (stereo unspecified)	-125*
Fc1ccccc1NC(=S)N/N=C/c1ccccc1Br	-248*
COc1ccc(NC(=O)c2ccccc2NC(=O)CSc2ccc(Cl)cc2)cc1	-67*
Cc1cc2nc(-c3cccc(NC(=O)c4ccc(Br)o4)c3)oc2cc1C	-77*
COc1cc2sc(NC(=O)c3ccco3)nc2cc1Cl	-189*
N/C(=N\OC(=O)c1ccc([N+](=O)[O-])cc1)c1ccc(Br)cc1	-81*
Brc1ccc(/C=C/C=N/Nc2nc3ccccc3s2)cc1	-73*
COc1ccc(F)cc1CN1CCN(c2ncnc3scc(-c4ccccc4)c23)CC1	98
COc1ccc(C(=O)C(CN2CCOCC2)c2ccccc2)cc1 (stereo unspecified)	-80*
Nc1nonc1-n1nnc(C(=O)N/N=C/C=C/c2ccccc2)c1CSC1=NCCS1	-80*
O=C(CS(=O)(=O)c1ccccc1)c1ccc2c(c1)OCCO2	-132*
SMILES	aSyn UTR act
N/C(=N\OC(=O)c1ccco1)c1ccc(Cl)cc1	-210*
O=C(/C=C/Nc1ccc(F)c(Cl)c1)c1ccccc1	-211*
O=C(NCc1ccco1)c1cc(-c2cccs2)on1	-297*
CC(C)(C)c1cc(NC(=O)c2cc(F)c(F)c(F)c2F)no1	-63*
CC(C)(C)C(=O)N1CCN(c2ccc([N+](=O)[O-])cc2Cl)CC1	-64*
COc1ccccc1-c1nn2c(=O)cc(C)nc2s1	-72*
Cc1cc(NC(=O)CCSc2ccccc2)ccc1Br	-62*
Cc1ccc(-c2cn(-c3ccccc3)c(=S)[nH]2)cc1C	-94*
CSc1ccc(/C=C(/NC(=O)c2ccccc2)C(=O)N2CCN(C)CC2)cc1	-147*
O=C(COc1ccc(Br)cc1CO)Nc1ccccc1F	-181*
CCOc1cc(/C=C/c2nc3ccccc3c(=O)[nH]2)ccc1O	-133*
C/C(=N/NC(=O)c1ccoc1C)c1ccc(N2CCOCC2)cc1	-131*
O=C1c2ccccc2NC(c2ccccn2)N1c1ccc(Cl)cc1 (stereo unspecified)	-138*
C=CCN=Cc1sc2ccc(OCC)cc2c1O	-115*
Cc1cccc(C)c1OCc1cc(C(=O)N2CCC(c3ccncc3)CC2)no1	-93*
COCc1nc2oc3ccc(F)cc3c(=O)c2cc1C(=O)OC	-108*
Cc1ccc(Nc2ncnc3sc(C)c(C)c23)cc1	-182*
CN(C)c1ccc(NC(=O)CSc2nc(N)c(C(=O)Nc3ccc(N(C)C)cc3)s2)cc1	-151*
Cc1ccc(NS(=O)(=O)c2ccc(-c3cnc(C4CC4)o3)cc2)c(C)c1	77
Cc1ccc(NC(=O)c2ccc3nccnc3c2)c(C)c1	-102*
Cc1cccc(C)c1OCc1cc(C(=O)N2CCC(C3CCCCC3)C2)no1 (stereo unspecified)	-159*
CC(C)(C)c1ccc(C(=O)NNC(=O)C2CCCCC2)cc1	-64*
Cc1cccc(NC(=O)c2c(O)c3ccccc3n(C)c2=O)c1	-141*
Cc1ccc(-c2nnc(CCC(=O)NCC3C4CC5CC(C4)CC3C5)o2)s1 (stereo unspecified)	-170*
COc1ccc(-c2cnnc(N/N=C/c3ccc(O)cc3)n2)cc1	-77*
SMILES	aSyn UTR act
Cc1ccc(-c2noc(CSc3ccccc3)n2)cc1	-84*
Cc1ccc(S(=O)(=O)NCc2ccccc2)cc1C(=O)NC1CCC(C)CC1 (stereo unspecified)	-64*
COc1ccc(CC2(CO)COc3ccccc3C2=O)cc1 (stereo unspecified)	-64*
Oc1ccc(/C=N/Nc2cccc3cccnc23)c(O)c1	-405*
Cc1nn(-c2nc3ccccc3s2)c(N)c1-c1ccccc1	-224*
Cc1[nH]c2ccccc2c1-c1nc2ccccc2[nH]c1=O	-63*
NC(=NCCCCCCN=C(N)/N=C(\N)Nc1ccc(Cl)cc1)/N=C(\N)Nc1ccc(Cl)cc1	96
O=C(NCc1cccs1)c1cc(-c2ccccc2)on1	-112*
O=C(O)c1cccc(NC(=S)N/N=C/c2cccc(O)c2)c1	58
Cc1ccc2cc(NC(=O)c3ccccc3C)ccc2n1	-195*
C/C(=N\N=C\c1ccccc1F)c1nnn(-c2nonc2N)c1C	-79*
COc1ccc(-n2ncc3c(N4CCN(Cc5ccccc5)CC4)ncnc32)cc1	-115*
CC(C)CC(=O)Nc1nnc(-c2ccco2)s1	-151*
O=C(Nc1cnn(Cc2ccc(F)cc2)c1)c1noc2c1CCCC2	-105*
Brc1ccc(Cn2c(-c3cncs3)nc3ccccc32)cc1	-112*
Cn1cc(C(=O)N/N=C/c2c(O)ccc3ccccc23)ccc1=O	96
Cn1cnnc1SCC(=O)Nc1ccc2nc(SCc3ccccc3Cl)sc2c1	-101*
CCc1ccc(-n2nc3ccc(NC(=O)c4ccc5c(c4)OCO5)cc3n2)cc1	-66*
COC(=O)c1ccn(Cc2ccccc2Cl)n1	-106*
O=C(Cn1ccsc1=NC(=O)C(F)(F)F)c1ccccc1	-123*
O=C(COC(=O)c1ccccc1Br)NCCC1=CCCCC1	-64*
Nc1c(C(=O)C2CC2)sc2nc3c(cc12)CCC3	-161*
Cc1cc(C)cc(NC(=O)CSc2nnc(-c3ccccc3C)o2)c1	-119*
CCOC(=O)c1sc(Nc2nc3ccc(OC)cc3s2)cc1C	-69*
CSc1ccccc1C(=O)Nc1ccc2c(c1)CCC2	-135*
SMILES	aSyn UTR act
Cc1nc2ccc(NC(=O)CCC3CCCC3)cc2s1	-143*
O=C(CCN1C(=O)/C(=C/c2cccs2)SC1=S)N1CCCCC1	-90*
COc1ccc(C(=O)Nc2cc3c4c(c2)CC(=O)N4CCC3)c(OC)c1	-90*
COc1cccc(N2CCN(C(=O)c3ccc4nc(N5CCCCC5)sc4c3)CC2)c1	-153*
CC(C)c1ccc(Nc2nc(CC(=O)O)cs2)cc1	-77*
CCN(CC)CCN1C(=O)c2oc3ccccc3c(=O)c2C1c1ccc(F)cc1 (stereo unspecified)	-70*
CN(C)c1ccc(/C=N/NC(=O)c2ccco2)cc1	-78*
COc1cccc(/C=N/NC(=O)c2cccc(N3CCCC3=O)c2)c1	-105*
COc1ccc(-c2nc(CN3CCN(c4cc(C)nc(C)c4)CC3)c(C)o2)c2ccccc12	68
N#Cc1c(NC(NC(=O)c2ccco2)C(=O)c2ccccc2)sc2c1CCCC2 (stereo unspecified)	-77*
Cc1ccc(-c2nnc(-c3cccnc3)o2)cc1	-113*
O=C(Nc1ccc2c(c1)OCCO2)N1CCN(c2ccc(F)cc2)CC1	-88*
CC(C)NC(=S)N/N=C/c1c[nH]c2ccccc12	-124*
Cc1nc2ccc(N=NC3=C(O)CC(C)(C)CC3=O)cc2s1	-77*
Cc1nc(-c2ccc(NC(=O)C3CC3)cc2)cs1	-160*
CCOC(=O)c1c(C)oc2c1cc(O)c1ccccc12	-104*
COc1cc(CNc2ncn[nH]2)ccc1OCc1cccc(C)c1	-95*
